This is one part of a sample in which hits are shown more often than they occur.
Menin-MLL FL inh – displaces fluorescein MLL peptide from human menin; Fluorescence polarization, fluorescein-MLL peptide displacement from menin; FP activity change, % at 61.4 µM; 290,000 tested, under 10 active; AID 1766; active means well fitted curve in the direction sought with a large enough effect in the polarisation, not every such curve was filed as active; inconclusive means small, poorly fitted or top-dose-only effect, or effect the other way, or a change in a side signal; inactive means no such curve, though single readings can be large or run the other way; the % refers to the polarisation; further: % of control where 0% means no effect
Menin MLL FP TR – displaces Texas Red mutant MLL peptide from human menin; Potency, µM (doses to about 61.6 µM), inactives show at the highest dose FP activity change, negative = inhibition, actives largely listed as inhibitors; Menin + Texas Red MLL mutant peptide, fluorescence polarization; 270,000 compounds, 0.23% hits; AID 1768; O00255; active means well fitted inhibition curve with a large enough effect in the polarisation, with a control signal flat, not every such curve was filed as active; inconclusive means small, poorly fitted or top-dose-only effect, or effect the other way, or a change in a side signal; inactive means no such curve, though single readings can be large or run the other way; the % refers to the polarisation; further: potency means the concentration at half of the fitted maximal effect; % of control where 0% means no effect
ClpP mod – qHTS Assay for Activators of ClpP | 340,000 compounds, 1.9% hits | purified B. subtilis ClpP, FRET peptide cleavage, 20 min | ATP-dependent Clp protease proteolytic subunit (Bacillus subtilis (strain 168)), P80244 | Potency, µM (titrated, usually from 57.5 µM), for the others: at the top dose activity change, negative = active; active means well fitted falling curve with a large enough effect; inconclusive means small, poorly fitted or top-dose-only effect; inactive means no such curve, though single readings can be large or run the other way; further: potency means the concentration at half of the fitted maximal effect; the source files actives as falling curves though it sought activators and does not explain the sign; nearly all actives have a fitted effect of over 65% in size
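Purified B. subtilis ClpP, 10 microg/mL final in Tris/HCl pH8 with KCl, BSA, glycerol and Tween-20, cleaved an Abz/nitrotyrosine-quenched decapeptide. Fluorescence (ex 320, em 430) was read at 0 and 20 min at room temperature. Delta was normalized to 5.8 microM ADEP and DMSO/no-enzyme controls.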
MLL CXXC-DNA inh – MLL CXXC-DNA interaction inhibition | AID 2662 | MLL-CXXC / FITC-HOXA9 DNA fluorescence polarization | 290,000 compounds, 0.037% hits | Q03164 | Potency, µM (series often up to 115 µM), for the others: at the top dose activity change, negative = inhibition, actives largely listed as inhibitors; active means well fitted inhibition curve with a large enough effect in the polarisation, with a control signal flat, not every such curve was filed as active; inconclusive means small, poorly fitted or top-dose-only effect, or effect the other way, or a change in a side signal; inactive means no such curve, though single readings can be large or run the other way; the % refers to the polarisation; further: potency means the concentration at half of the fitted maximal effect
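Fluorescence polarization: 7 uM MLL-CXXC (stock) preincubated 5 min with compounds, then 50 nM fluorescein-HOX-A9 DNA (stock) added; 30 min ambient. Buffer 50 mM Tris-HCl pH 7.5, 50 mM NaCl, 1 mM DTT, 0.05% BSA.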
p53 reactivator – re-activators of mutant p53. Potency, µM (highest dose often 92.2 µM), for inactives: at the highest dose activity change, positive = activation, usual class: activators. 320,000 compounds, 0.063% hits. AID 504706. H1299 p53-A138V BP100-luciferase reporter, luminescence, 24 h; active means well fitted activation curve with a large enough effect; inconclusive means small, poorly fitted or top-dose-only effect; inactive means no such curve, though single readings can be large or run the other way; further: potency means the concentration at half of the fitted maximal effect; % of control where 0% means no effect; nearly all actives have a fitted effect of over 45% in size
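H1299 (p53-null), stable ts p53-A138V + BP100-Luc; 1000 cells/well, Opti-MEM/10% FBS; cpd 4 pt, 1:5; 24 h, 37 deg C, 5% CO2; detection reagent 10 min RT; luminescence.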
Active calls of the source: *.

What do the screens show for `NCC(=O)N[C@@H](CCCN=C(N)N)C(=O)NCC(=O)N[C@@H](CCC(=O)O)C(=O)N[C@@H](CO)C(=O)O`?
Menin-MLL FL inh: 4; Menin MLL FP TR: 10%

How did CCOC(=O)c1cnn(-c2nc(-c3ccc(C)cc3)cs2)c1C(F)(F)F do in these assays?
Menin-MLL FL inh: 5; Menin MLL FP TR: 9%; ClpP mod: 32µM*; MLL CXXC-DNA inh: -1%; p53 reactivator: 7%

How did Cc1cc(C(=O)C(C)OC(=O)C2=NNC(=O)CC2)c(C)n1-c1ccc(OC(F)F)cc1 (stereo not given) do in these assays?
Menin-MLL FL inh: 1; ClpP mod: 20µM*; MLL CXXC-DNA inh: -3%; p53 reactivator: 1%

What do the screens show for `Cc1cccn2c(=O)c3cc(C(=O)NCCC4=CCCCC4)n(C)c3nc12`?
ClpP mod: inconclusive; MLL CXXC-DNA inh: 13%; p53 reactivator: -2%

How did Clc1ccc(CSc2ncccn2)cc1 do in these assays?
Menin-MLL FL inh: 3; Menin MLL FP TR: -2%; ClpP mod: 1%; MLL CXXC-DNA inh: 0%; p53 reactivator: 21%

Results for CC(=O)OC[C@H]1O[C@@H](Sc2cccc3cccnc23)[C@H](OC(C)=O)[C@@H](OC(C)=O)[C@H]1OC(C)=O ?
Menin-MLL FL inh: 2; Menin MLL FP TR: 1%; ClpP mod: 4µM*; MLL CXXC-DNA inh: 17%; p53 reactivator: 13%

How did CC(C)Cc1nc(N2CCN(C(=O)Cc3ccccc3)CC2)c(C#N)c2c1COC(C)(C)C2 do in these assays?
Menin-MLL FL inh: -2; Menin MLL FP TR: -4%; MLL CXXC-DNA inh: -2%; p53 reactivator: 1%

What do the screens show for `N#Cc1nc(-c2ccc(OCc3ccccc3)cc2)oc1NCc1ccco1`?
Menin-MLL FL inh: 3; Menin MLL FP TR: inconclusive; ClpP mod: 10µM*; MLL CXXC-DNA inh: -4%; p53 reactivator: 7%

Results for O=C(O)/C=C/c1nc(-c2ccccc2)n2ccccc12 ?
Menin-MLL FL inh: 7; Menin MLL FP TR: 3%; ClpP mod: 32µM*; MLL CXXC-DNA inh: 3%; p53 reactivator: inconclusive

What do the screens show for `O=C(Nc1ccc(Cl)cn1)c1cnn2c1NC(=C1CC1)C=C2C(F)F`?
ClpP mod: 70%

How did CSc1nc(-c2ccco2)cc(C(F)(F)F)c1C#N do in these assays?
Menin-MLL FL inh: 0; Menin MLL FP TR: inconclusive; ClpP mod: -7%; MLL CXXC-DNA inh: 25%; p53 reactivator: -5%

Results for CCOc1ccccc1-c1nnc2n1N=C(c1cc(OC)cc(OC)c1)CS2 ?
Menin-MLL FL inh: 2; Menin MLL FP TR: -15%

What do the screens show for `CC1Cc2ccccc2N1Cc1nc2cc(Cl)ccc2c(=O)[nH]1` (stereo not given)?
Menin-MLL FL inh: 6; Menin MLL FP TR: inconclusive; ClpP mod: 13µM*; MLL CXXC-DNA inh: 14%; p53 reactivator: 0%

What do the screens show for `COc1ccc(CCn2c(=O)[nH]c3cc(C(=O)N4CCN(c5ccccc5)CC4)ccc3c2=O)cc1OC`?
Menin-MLL FL inh: 2; Menin MLL FP TR: -18%; ClpP mod: 0%; MLL CXXC-DNA inh: 18%; p53 reactivator: 12%

Results for COc1ccc(C2Nc3ccccc3C(=O)N2c2ccccc2)cc1COc1ccccn1 (stereo not given) ?
Menin-MLL FL inh: -2; Menin MLL FP TR: -12%; ClpP mod: 28µM*; MLL CXXC-DNA inh: 1%; p53 reactivator: inconclusive

Results for CCOC(=O)COc1ccc2c3c(c(=O)oc2c1C)CCC3 ?
Menin-MLL FL inh: -1; Menin MLL FP TR: inconclusive; ClpP mod: 13µM*; MLL CXXC-DNA inh: -9%; p53 reactivator: 7%

Results for COc1ccc(C(=O)Nc2ccc(N3CCN(c4ccc(OC)cc4)CC3)c(C#N)c2)cc1 ?
Menin-MLL FL inh: 4; Menin MLL FP TR: -10%; ClpP mod: -14%; MLL CXXC-DNA inh: 28%; p53 reactivator: -6%

What do the screens show for `Cc1ccc(NC(=O)c2ccccc2NS(=O)(=O)c2ccc(F)cc2)cc1S(=O)(=O)N1CCCCC1`?
Menin-MLL FL inh: 9; Menin MLL FP TR: inconclusive; ClpP mod: 32µM*; MLL CXXC-DNA inh: 5%; p53 reactivator: -8%

High-throughput results as filed in PubChem BioAssay.
